Experimental findings from PubChem BioAssay are described below.

The source made the active and inactive calls.

Assay [1] is described as follows: compounds binding Alexa647 anti-His antibody – biochemical, small-molecule microarray, 635 nm fluorescence, artefact control for SMM control protein annotation, primary screen (AID 1128).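 Also: score merges feature fluorescence with signal-to-noise for each printed compound spot.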 As to conditions: higher = more signal.
For assay [2], the system named is Human papillomavirus type 1a E7 protein (residues 1-88). Kind of assay: HPV1a E7 small-molecule binders, primary screen, biochemical, small-molecule microarray, residues 1-88, 635 nm (AID 1129). The note with it: small-molecule microarray binding, fluorescence 635 nm; higher = more signal.
The target in assay [3] is Focal adhesion kinase 1 (Homo sapiens) (UniProt Q05397). Kind of assay: PTK2 protein binding on printed compound slides – biochemical, small-molecule microarray, 635/667 nm fluorescence, BSA, DTT, primary screen (AID 1130).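 Also: composite of spot emission at 667 nm and signal to noise over triplicate slides.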 The note with it: 635 nm fluorescence, higher = more signal.
Chain of Focal adhesion kinase 1 (Homo sapiens) (Q05397 whole entry, looked up): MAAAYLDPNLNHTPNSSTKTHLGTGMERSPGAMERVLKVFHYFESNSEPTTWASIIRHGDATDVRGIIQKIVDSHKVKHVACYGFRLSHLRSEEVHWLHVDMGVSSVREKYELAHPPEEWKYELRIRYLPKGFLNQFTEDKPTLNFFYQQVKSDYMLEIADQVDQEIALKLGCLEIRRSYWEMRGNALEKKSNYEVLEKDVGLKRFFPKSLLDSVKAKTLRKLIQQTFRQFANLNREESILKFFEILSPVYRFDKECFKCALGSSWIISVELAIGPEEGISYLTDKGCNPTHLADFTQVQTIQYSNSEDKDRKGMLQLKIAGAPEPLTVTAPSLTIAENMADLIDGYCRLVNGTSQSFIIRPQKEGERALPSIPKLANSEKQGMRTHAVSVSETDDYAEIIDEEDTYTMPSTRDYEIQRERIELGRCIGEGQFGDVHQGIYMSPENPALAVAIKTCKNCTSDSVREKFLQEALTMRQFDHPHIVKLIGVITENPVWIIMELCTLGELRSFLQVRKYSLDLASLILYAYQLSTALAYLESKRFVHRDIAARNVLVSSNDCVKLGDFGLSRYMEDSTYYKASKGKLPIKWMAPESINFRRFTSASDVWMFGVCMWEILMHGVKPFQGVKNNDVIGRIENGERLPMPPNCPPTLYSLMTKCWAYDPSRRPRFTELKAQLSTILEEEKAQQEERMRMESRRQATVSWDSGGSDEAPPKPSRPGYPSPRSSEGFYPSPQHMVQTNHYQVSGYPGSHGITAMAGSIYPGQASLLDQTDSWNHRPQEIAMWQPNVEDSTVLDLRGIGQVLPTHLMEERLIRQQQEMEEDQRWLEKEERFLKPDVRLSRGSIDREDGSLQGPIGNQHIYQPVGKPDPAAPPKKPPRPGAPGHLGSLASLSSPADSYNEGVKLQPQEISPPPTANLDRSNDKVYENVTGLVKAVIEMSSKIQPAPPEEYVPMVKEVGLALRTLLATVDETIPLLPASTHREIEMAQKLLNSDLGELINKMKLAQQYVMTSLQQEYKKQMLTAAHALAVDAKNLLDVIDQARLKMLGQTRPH
Assay [4] deals with Fibrinogen (Alexa647-labelled). Kind of assay: Alexa647-fibrinogen binding to printed small molecules – biochemical, small-molecule microarray, 635/667 nm fluorescence, artefact control for SMM control-protein annotation, profiling panel (AID 1131).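 Also: z-score merges 667 nm fluorescence with per-spot signal-to-noise over triplicate slides.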 The note with it: fibrinogen-A647 binding fluorescence, higher = more signal.
For assay [5], the target named is Follistatin (Homo sapiens) (UniProt P19883). Kind of assay: FST protein binding to printed compounds – biochemical, small-molecule microarray, 635/667 nm fluorescence, primary screen (AID 1132). As to conditions: 635 nm fluorescence, higher = more signal.
Chain of Follistatin (Homo sapiens) (P19883 whole entry, looked up): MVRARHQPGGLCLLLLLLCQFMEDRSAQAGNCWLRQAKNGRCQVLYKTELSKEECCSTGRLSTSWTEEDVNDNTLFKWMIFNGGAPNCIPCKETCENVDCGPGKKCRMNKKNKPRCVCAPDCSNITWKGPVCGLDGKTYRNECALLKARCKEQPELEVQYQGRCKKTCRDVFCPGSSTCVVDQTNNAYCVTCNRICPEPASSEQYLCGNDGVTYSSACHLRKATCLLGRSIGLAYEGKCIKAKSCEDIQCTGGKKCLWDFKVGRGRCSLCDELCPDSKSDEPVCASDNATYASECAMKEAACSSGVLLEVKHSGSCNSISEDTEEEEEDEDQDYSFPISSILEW
For assay [6], the target named is Fibroblast growth factor 2 (Homo sapiens) (UniProt P09038). Kind of assay: basic fibroblast growth factor binding to printed compounds – biochemical, small-molecule microarray, 635/667 nm fluorescence, primary screen (AID 1133). The note with it: FGF2, fluorescence 635/667, higher = more signal.
Chain of Fibroblast growth factor 2 (Homo sapiens) (P09038 whole entry, looked up): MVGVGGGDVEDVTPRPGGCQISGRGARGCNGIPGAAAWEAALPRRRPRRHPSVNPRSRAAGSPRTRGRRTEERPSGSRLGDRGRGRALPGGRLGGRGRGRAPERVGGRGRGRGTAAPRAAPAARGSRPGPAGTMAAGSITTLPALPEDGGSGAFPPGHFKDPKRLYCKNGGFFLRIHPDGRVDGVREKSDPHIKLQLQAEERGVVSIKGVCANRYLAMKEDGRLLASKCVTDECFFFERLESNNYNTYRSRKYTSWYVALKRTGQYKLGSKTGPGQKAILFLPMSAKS
Assay [7] is described as follows: JC-1 mitochondrial potential readout, lung cancer cells – cell-based, A549, JC-1 fluorescence, basal, 24 h, 100 nL, profiling panel (AID 1138).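 Also: A549 lung adenocarcinoma cells under basal conditions with no added stimulus; test concentration not given here.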 The note with it: higher = more signal.
A further assay relates to Lefty1. Kind of assay: Lefty1 protein binding to printed compounds – biochemical, small-molecule microarray, 635/667 nm fluorescence, primary screen (AID 1139). The note with it: fluorescence 635/667, higher = more signal.
For assay [8], the system named is wheat germ agglutinin (Triticum aestivum), Alexa647-labelled. Kind of assay: Alexa647-WGA lectin binding to printed small molecules – biochemical, small-molecule microarray, 635/667 nm fluorescence, artefact control for SMM control-protein annotation, profiling panel (AID 1140).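 Also: score merges 667 nm feature emission with signal to noise over triplicate slides.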 As to conditions: WGA-A647 binding, 635 nm fluorescence, higher = more signal.
The target of assay [9] is Luciferin 4-monooxygenase (Photinus pyralis) (UniProt P08659). Kind of assay: inhibition of purified Photinus pyralis luciferase – biochemical, luminescence, purified enzyme, 2006 set, primary screen (AID 1141).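 Also: cell-free assay with purified firefly luciferase at 100 ng per well in PBS; test concentration not given here.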 As to conditions: purified firefly luciferase, SteadyGlo luminescence, 30 min; higher = more signal, called active from +8 up or from −8 down.
Chain of Luciferin 4-monooxygenase (Photinus pyralis) (P08659 whole entry, looked up): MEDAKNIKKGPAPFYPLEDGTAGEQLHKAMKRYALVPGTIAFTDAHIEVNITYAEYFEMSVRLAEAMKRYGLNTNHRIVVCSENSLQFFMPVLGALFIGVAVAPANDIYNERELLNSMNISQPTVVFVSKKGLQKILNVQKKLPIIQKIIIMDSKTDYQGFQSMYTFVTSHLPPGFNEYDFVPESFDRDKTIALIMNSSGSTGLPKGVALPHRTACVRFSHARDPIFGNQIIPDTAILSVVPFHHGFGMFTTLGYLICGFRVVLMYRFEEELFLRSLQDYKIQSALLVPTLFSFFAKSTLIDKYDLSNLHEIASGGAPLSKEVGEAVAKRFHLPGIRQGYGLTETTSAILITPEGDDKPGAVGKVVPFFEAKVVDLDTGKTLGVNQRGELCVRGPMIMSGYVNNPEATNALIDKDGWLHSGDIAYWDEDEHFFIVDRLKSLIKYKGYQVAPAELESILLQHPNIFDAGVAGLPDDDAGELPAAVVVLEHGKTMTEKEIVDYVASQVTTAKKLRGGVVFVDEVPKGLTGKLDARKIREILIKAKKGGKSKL

In the case of `COCCOC(=O)N1C(=O)[C@@]2(c3cc(C#CCCO)ccc31)[C@H](c1ccc(OCCO)cc1)N1[C@H](c3ccccc3)[C@H](c3ccccc3)OC(=O)[C@H]1[C@@H]2C(N)=O`, the composite z-score in [1] was found to be 1.3; in assay [2], 1.2; in assay [3], 0.711; in assay [4] it was 0.837; in assay [5] it was 1.04; in assay [6], 0.752. In addition, the composite z-score is 0.496 in the assay with Lefty1 and 0.694 in assay [8]. In addition, the z-score in assay [7] was -0.212; in assay [9], -1.77 (inactive).
Regarding `C=C[C@H](C)[C@@H](OC(=O)Nc1ccc(SC)cc1)c1ccc(O)c2ccccc12`, the composite z-score in assay [1] came out at 3.14; in [2], 1.24; in assay [3] it was 0.183; in assay [4], 0.294; in assay [5], 1.37; in assay [6], 1.54. The composite z-score was determined as 1.1 in the assay on Lefty1 and 0.108 in assay [8]. In addition, the results for the z-score in [7] and in assay [9] were -1.7 and -2.61 (inactive), respectively.
As for `CO[C@H]1O[C@H](CO)[C@@H](OC(=O)Nc2ccc(Oc3ccccc3)cc2)[C@H](OC(=O)Nc2ccc3c(c2)OCO3)[C@@H]1OC(=O)Nc1ccc2c(c1)OCO2`, the composite z-score worked out at 1.83 in assay [1]; 1.24 in assay [2]; 0.653 in assay [3]; 0.85 in assay [4]; 1.28 in assay [5]; 1.2 in assay [6]. Further, the composite z-score turned out to be 0.423 in the assay on Lefty1 and 0.779 in [8]. For the same compound, the values for the z-score in assay [7] and in assay [9] were -0.216 and -5.16 (inactive), respectively.
Consider `O=C1OCC=C[C@H]2OC34C=CCN(CCN5CCOCC5)C(=O)[C@H]3N(CCO)C(=O)[C@@H]4[C@@H]12` (stereo not given in full), for which the composite z-score in assay [1] was 0.15; in assay [2] it was -0.204; in assay [3] it was -0.133; in assay [4], 0.368; in [5], 0.597; in assay [6], -0.219. Besides, the figures for the composite z-score (in the assay with Lefty1; in [8]) were 1.41 and 0.0315, respectively. Moreover, the z-score in assay [7] was 0.587; in assay [9] it was -0.602 (inactive).
For `CC(C)CNC(=O)[C@@]1(Cc2ccccc2I)c2ccccc2C(=O)N(Cc2ccccc2C(F)(F)F)[C@H]1c1ccc(CO)cc1`, the composite z-score in assay [1] was 0.657; in [2] it was 0.0788; in assay [3], -0.287; in [4] it was -0.105; in assay [5], -0.239; in assay [6] it was -0.217. Besides, the composite z-score with Lefty1 was -0.639; in assay [8], 0.34. For the same compound, the z-score in assay [7] was -0.171; in assay [9], 0.654 (inactive).
Consider `[N-]=[N+]=NCc1ccccc1[C@@H]1OC(c2ccc(OCCCO)cc2)=N[C@]1(CCS(=O)(=O)c1ccccc1)C(=O)N1CCCCC1`, for which the composite z-score in assay [1] came out at 0.621; in [2] it was 1.26; in assay [3], 0.0201; in assay [4], 1.08; in assay [5], 0.981; in [6], 0.432. In addition, the composite z-score in the assay on Lefty1 stood at 0.275; in [8], 1.02. Also, the values for the z-score in assay [7] and in [9] were -0.706 and -0.938 (inactive), respectively.
In the case of `C#CCN1[C@H](/C=C/C2CC2)[C@H](Cc2ccccc2)OC(=O)[C@@H]1Cc1ccccc1`, the composite z-score in assay [1] is 0.924; in [2] it was 0.743; in assay [3] it was 0.229; in assay [4], 0.884; in assay [5], 0.578; in assay [6] it was 0.242. In addition, the composite z-score in the assay with Lefty1 is 0.536; in assay [8] it was -0.153. The figures for the z-score in [7] and in [9] were 3.8 and -0.373 (inactive), respectively.
For `C=C(CCCC)/C(=C/C[C@H](OC(=O)c1ccncc1)c1ccc(OCCO)cc1)c1cc(C(=O)OC)ccc1OC`, the composite z-score in [1] was 1.07; in [2], 1.18; in assay [3] it was 0.525; in assay [4], 0.438; in assay [5], -0.0021; in assay [6], 0.0508. In addition, the composite z-score turned out to be 0.394 in the assay on Lefty1 and 0.704 in assay [8]. In addition, the z-score in [7] was 0.313; in assay [9], -0.723 (inactive).
On to `C=CCN1C(=O)[C@]2(O[C@H](CCO)[C@@H]([Si](C)(C)c3ccc(OC)cc3)[C@@H]2C)c2cc(N(C=O)c3ccccc3)ccc21`, for which the composite z-score in assay [1] was 0.896; in assay [2] it was 0.823; in assay [3] it was -0.0453; in [4], -0.16; in assay [5], -0.193; in assay [6], -0.129. In addition, the results for the composite z-score (in the assay with Lefty1; in assay [8]) were 0.148 and 0.792, respectively. Moreover, the z-score in [7] is -1.08; in assay [9] it was -0.914 (inactive).
Regarding `CCCC1(C(=O)OC)C=C2C(=C(c3ccccc3)C(=O)C2C)CN1` (stereo not given), the composite z-score in [1] was 0.295; in assay [2] it was 0.412; in [3], 0.198; in assay [4], 0.453; in [5], 0.13; in assay [6], -0.299. Besides, the composite z-score was 0.0496 with Lefty1 and 0.858 in assay [8]. In addition, the z-score was 1.63 in assay [7] and 1.11 (inactive) in [9].
As to `COc1ccccc1CN1C(=O)c2ccccc2[C@@H](C(=O)NCc2ccccc2)[C@@H]1c1ccc(CO)cc1`, the composite z-score in assay [1] came out at 1.99; in assay [2], 0.464; in assay [3] it was 0.377; in assay [4], 0.688; in [5], 0.211; in assay [6], 0.546. Moreover, the composite z-score in the assay on Lefty1 came out at 0.423; in [8] it was 0.397. The z-score is 1.03 in [7] and -0.898 (inactive) in assay [9].
